Screens deposited in PubChem by several laboratories.
Rows were chosen to be rich in hits. Some 1.6% of all compounds tested hit in one or more screens of this group.
MOR-DOR inv ag = inverse agonist of human OPRM1-OPRD1 heterodimerization. actives 0.21% (n = 340,000). AID 504357. inhibition, % at 9.3 µM. cell-based MOR-DOR heterodimer luminescence, inverse agonism; in the data active means inhibition above about 22%, passing the limit was not always enough;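 further: 0% = cells with DMSO and 100% = wells without cells with DMSO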
Target sequence (P35372 whole entry, looked up): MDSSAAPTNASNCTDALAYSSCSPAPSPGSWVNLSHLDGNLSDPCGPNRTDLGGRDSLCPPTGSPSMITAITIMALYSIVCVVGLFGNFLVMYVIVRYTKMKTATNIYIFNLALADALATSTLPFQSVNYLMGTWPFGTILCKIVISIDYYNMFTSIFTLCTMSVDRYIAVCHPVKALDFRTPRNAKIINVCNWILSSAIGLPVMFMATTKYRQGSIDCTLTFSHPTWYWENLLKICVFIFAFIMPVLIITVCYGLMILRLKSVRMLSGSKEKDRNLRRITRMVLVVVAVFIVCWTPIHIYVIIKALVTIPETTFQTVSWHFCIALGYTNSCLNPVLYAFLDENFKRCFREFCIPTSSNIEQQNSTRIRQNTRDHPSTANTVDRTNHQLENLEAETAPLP
Target sequence (P41143 whole entry, looked up): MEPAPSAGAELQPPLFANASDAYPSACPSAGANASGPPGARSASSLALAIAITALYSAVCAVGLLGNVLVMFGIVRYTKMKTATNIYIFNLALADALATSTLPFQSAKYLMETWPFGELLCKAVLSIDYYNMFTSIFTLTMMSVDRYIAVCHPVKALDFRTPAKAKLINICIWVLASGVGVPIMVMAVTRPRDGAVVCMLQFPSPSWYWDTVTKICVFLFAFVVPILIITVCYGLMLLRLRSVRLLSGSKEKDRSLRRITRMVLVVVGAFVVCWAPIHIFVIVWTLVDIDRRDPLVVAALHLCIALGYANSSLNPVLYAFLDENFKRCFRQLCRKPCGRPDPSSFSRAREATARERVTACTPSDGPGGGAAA
NALP1 yeast inh = inhibitors of NALP1 inflammasome in yeast | S. cerevisiae NALP1/ASC/caspase-1 growth, X-gal OD620, 72 h | inhibition, % at 10 µM | actives 0.61% (n = 280,000) | AID 2071; in the data active means inhibition mostly above about 24%, no sharp cut-off; inactive means mostly below about 32%
HTR5A ag ctr = counter-screen for OPRM1-OPRD1 agonists: human HTR5A agonism. HTR5A agonist assay, luminescence, cell-based. activation, % at 9.3 µM. actives 0.61% (n = 340,000). P47898; in the data active means activation mostly above about 9.5%, no sharp cut-off; inactive means mostly below about 7.6%;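 further: 0% = cells with vehicle only and 100% = reference agonist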
PolyA inh = inhibitors of polyadenylation in S. cerevisiae; S. cerevisiae SKY197-pL101 polyadenylation reporter, beta-gal luminescence; efflux-impaired pdr1/pdr3 knockout yeast; score 100 = 6 SD above DMSO; activity score, % at 12 µM; actives 0.02% (n = 300,000);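 active means lowest replicate activity score at least 50, where 100 means six control SD above control mean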;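 further: yeast exposed to compound for 9 h at 30 °C; higher score means more reporter readthrough which indicates perturbed polyadenylation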
HTR5A inv ctr = counter-screen for OPRM1-OPRD1 inverse agonists: human HTR5A inverse agonism; P47898; HTR5A cell line, luminescence; inhibition, % at 9.3 µM; actives 0.083% (n = 340,000); AID 504634; in the data active means inhibition mostly above about 23%, no sharp cut-off; inactive means mostly below about 18%;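 further: 0% = cells with DMSO and 100% = no-cell wells with DMSO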
MOR-DOR ag = agonists of human mu-delta opioid receptor heterodimerization; P35372+P41143; cells, OPRM1-OPRD1 heterodimerization, luminescence; activation, % at 9.3 µM; actives 0.3% (n = 340,000);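 further: 0% = vehicle-treated cells and 100% = reference agonist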
MOR-DOR ag conf = OPRM1-OPRD1 heterodimer agonism, confirmation. shares compounds with MOR-DOR ag. cells, MOR-DOR heterodimerization, luminescence complementation. activation, % at 9.3 µM. actives 45% (n = 830). AID 504904;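 further: 0% = vehicle-treated cells and 100% = reference agonist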
HTR5A ag ctr2 = HTR5A agonism, opioid heterodimer counter-screen. shares compounds with MOR-DOR ag. HTR5A agonist counterscreen, cell luminescence. activation, % at 9.3 µM. actives 8% (n = 830). AID 504905; in the data active means activation above about 17%;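 further: 0% = vehicle-treated cells and 100% = reference agonist response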
Active calls of the source: *; i = inactive; · = not tested or not shown. Unless noted, no stated cut-off is given here; in the data, active means activation above about 18%; inactive means the rest.

SMILES	MOR-DOR inv ag	NALP1 yeast inh	HTR5A ag ctr	PolyA inh	HTR5A inv ctr	MOR-DOR ag	MOR-DOR ag conf	HTR5A ag ctr2
Cn1c(SCC(=O)c2ccc3c(c2)NC(=O)CO3)nc2ccccc21	-205	9	7	-1	6	38*	25*	7
COc1ccc2cc3cc(C(=O)Nc4cc(OC)c(OC)c(OC)c4)oc3nc2c1	-122	2	1	-4	-36	20*	21*	6
Cc1ccc(-n2cc(CNC(C)c3cnn(C)c3)c(-c3ccc(F)cc3)n2)cc1 (stereo unspecified)	i	1	2	-3	-3	366*	440*	0
CCOc1ccc2c(C)nc(NC3=NC(C)(C)C=C(C)N3)nc2c1	i	18	-3	14	-2	170*	2	1
O=C(c1ccccc1)N1N=C(c2cccs2)CC1c1ccccc1O (stereo unspecified)	-83	-3	14	-7	4	16	·	·
Cc1cc(NC(=O)/C(C#N)=C\c2ccc(-c3ccc(SC(F)F)cc3)o2)n(-c2ccccc2)n1	-8	·	-1	·	3	2	·	·
O=S(=O)(NCCSc1nnc(-c2ccco2)n1-c1ccccc1)c1ccccc1	-78	13	2	2	-14	19*	1	15
CN(C)S(=O)(=O)c1ccc(Cl)c(NC(=O)CN2C(=O)NC(C)(C3CC3)C2=O)c1 (stereo unspecified)	18	·	-1	17	2	-3	·	·
Cc1ccc2oc(C(=O)N(Cc3ccccc3)C3CCS(=O)(=O)C3)c(C)c2c1 (stereo unspecified)	-109	-6	1	7	-10	20*	2	5
Oc1cccc(NC(=S)Nc2ccc(SC(F)F)cc2)c1	-193	11	-7	-17	19	32*	4	2
O=C(NCC(c1ccc(F)cc1)N1CCOCC1)c1ccc(-c2ccccc2)cc1 (stereo unspecified)	-78	·	-2	·	15	21*	1	-3
CC1c2nc3ccccc3n2C(CC(=O)NCc2ccccn2)C(=O)N1Cc1ccccc1 (stereo unspecified)	·	-1	·	12	·	·	·	·
CCOC(=O)Nc1nc(-c2ccc(Cl)cc2Cl)cs1	-9	20	7	1	9	2	·	·
CCN(CC)CCN1C(=O)C2C(C(=O)Nc3ccc(C(C)C)cc3)C3C=CC2(O3)C1C(=O)NC1CCCCC1 (stereo unspecified)	-302	16	4	-2	-10	37*	-1	-6
CC1CCN(C(=O)CN2C(=O)c3cccc4cccc(c34)C2=O)CC1	8	6	-2	-2	24	-2	·	·
CCOC(=O)c1c(-c2ccc(C)cc2)csc1NC(=S)NC(=O)c1ccccc1	3	22	1	-1	21	-1	·	·
COc1cccc(N2CCN(c3ncnc4c3cnn4-c3ccc(C)cc3C)CC2)c1	-130	-14	-2	8	4	23*	27*	15
Cc1ccc(S(=O)(=O)/N=C2/C=C(Sc3ncn[nH]3)C(=O)c3ccccc32)cc1	-125	29	10	·	-21	23*	5	-6
CCc1ccc(N2CC(C(=O)OCC(=O)c3c(N)n(CC(C)C)c(=O)n(C)c3=O)CC2=O)cc1 (stereo unspecified)	9	·	0	-11	0	-2	·	·
O=[N+]([O-])c1ccc(N2CCN(CCO)CC2)cc1Sc1nc2ccccc2[nH]1	-117	10	0	10	1	19*	6	17*
O=C(NCc1ccc2c(c1)OCO2)c1nc(S(=O)(=O)Cc2ccccc2)ncc1Cl	27	2	2	-12	-6	-5	·	·
Cc1ccc(C(=O)NN2C(=O)/C(=C/c3cn(C)c4ccccc34)SC2=S)cc1	9	16	3	·	-9	-2	·	·
O=C1NC(=Nc2ccccc2)c2ccc([N+](=O)[O-])cc21	-18	32	3	-1	-24	4	·	·
COc1ccc(CCn2c(=S)[nH]c3cc(C(=O)NCc4ccco4)ccc3c2=O)cc1OC	-127	16	-1	-23	-1	28*	24*	5
COc1ccc(/C=C/C2=CCN(Cc3ccc(OC)cc3)CC2)cc1	·	10	·	0	·	·	·	·
SMILES	MOR-DOR inv ag	NALP1 yeast inh	HTR5A ag ctr	PolyA inh	HTR5A inv ctr	MOR-DOR ag	MOR-DOR ag conf	HTR5A ag ctr2
O=C(Oc1c(Cl)cc(Cl)c2cccnc12)c1cccc([N+](=O)[O-])c1	-36	16	-4	-71	15	7	·	·
Cc1ccccc1NP1(=O)OCCCN1Cc1ccccc1Cl (stereo unspecified)	-147	·	-1	·	4	30*	1	4
Cc1ccc(-c2csc(/C(C#N)=C(\O)CCl)n2)cc1	-90	14	6	-20	-15	20*	17	10
CCOC(=O)c1ccc(NC(=S)N2CCSC2c2c(F)cc(F)cc2F)cc1 (stereo unspecified)	-22	21	1	-27	-4	3	·	·
Oc1ccccc1CNc1ccc(Br)cn1	-423	6	32*	2	-48	71*	60*	27*
CCOc1ccc(C(=O)C(CCC(CN(C)C)C(=O)c2ccc(OCC)cc2)CN(C)C)cc1 (stereo unspecified)	-135	48*	14*	-4	-60	29*	-4	-9
Brc1ccc(NCc2cccc3ccccc23)nc1	-16	24	-2	-11	22	3	·	·
CC(=O)NC1=NC(=O)/C(=C/c2cc(C)n(-c3ccc(NC(C)=O)cc3)c2C)S1	-312	9	-3	-2	-47	60*	14	4
O=C(Cc1ccccc1)Oc1coc(CSc2ncccn2)cc1=O	3	-4	0	-15	12	-1	·	·
COc1ccc(C(CNc2nc(-c3cccnc3)nc3ccccc23)N(C)C)cc1 (stereo unspecified)	i	8	0	-21	1	160*	3	-5
Cc1cc(/C=C\c2ccc3cc(N(C)C)ccc3[n+]2C)c(C)n1-c1ccccc1	-258	·	2	·	-7	48*	4	0
COc1ccc(-n2c3c(cc(C(=O)NNc4ccccc4)c2=O)C(=O)CC(C)(C)C3)cc1	i	42	-2	-6	4	129*	0	3
CCCC(=Nc1ccccc1OC)C1=C(O)CC(c2ccccc2)CC1=O (stereo unspecified)	-9	22	-2	19	31	2	·	·
CC(C)C[C@H]1CN=C(Nc2ccccc2)N1CCc1cccc(F)c1	-1	·	4	·	-9	0	·	·
CCOC(=O)N1CCc2c(sc3ncn(C)c(=O)c23)C1	8	9	0	-8	-16	-2	·	·
